Results filed as inconclusive are left out. The source made the active and inactive calls. Calls come from the whole dose curve; as a rule, active = well fitted activation curve with a large enough effect; inconclusive = small, poorly fitted or top-dose-only effect; inactive = flat fitted curve, though single readings scatter.

The assay is described as follows: qHTS for Hypoxia signaling pathway (HIF-1) agonists against the NCATS CANVASS Library (AID 1347375). The settings on record: HRE-bla ME-180 cells, HIF-1 beta-lactamase reporter, 17 h; series mostly up to 38.3 µM. The gist of the method: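 An HRE-beta-lactamase ME-180 line is exposed for 17 h to an 11-point compound series, then read by CCF4-AM FRET. Cytotoxicity is measured in parallel in the same wells with CellTiter-Glo, and autofluorescence is checked separately.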
Background: In qHTS, concentration-response curves come from the screen itself.
Regarding `C[C@H]1C=C[C@H]2CCCC[C@@H]2[C@H]1C(=O)[C@H]1CC2=C(C(=O)O)CCN2C1=O`, the result was inactive.

On to `C/C=C(/C)c1c(Cl)c(OC)c(C)c2c1Oc1c(Cl)c(O)c(Cl)c(C)c1C(=O)O2`, for which the call was inactive.

In the case of `C/C(=C\CC[C@@H](C)[C@H]1CC[C@]2(C)C3=CCC4C(C)(C)[C@@H](O)C[C@@H](O)[C@]4(C)C3[C@H](O)C[C@@]12C)CO` (stereo not given in full), the outcome was inactive.

With `COC12OC1(C13OC1(OC)C(=O)c1cc4cc(C)oc(=O)c4c(O)c1C3O)C(O)c1c(cc3cc(C)oc(=O)c3c1O)C2=O` (stereo not given), the result was inactive.

On to `CO[C@H]1[C@@H](OC(=O)/C(C)=C\[C@@H]2O[C@@H]2[C@H]2O[C@H]2C)[C@H](O)[C@H](OCC23C[C@@H]4[C@H](C)CC[C@H]4C4(C=O)CC2C=C(C(C)C)C34C(=O)O)O[C@@H]1C` (stereo not given in full), for which the compound was called inactive.

Source of the values: PubChem BioAssay (NCATS).
